Measured values as given in ChEMBL document CHEMBL1961873, “Compounds: GSK PKIS; Assays: Nanosyn kinase panel” (2012).

Legend:
[1] = molecular target: Sphingosine kinase 1 (Homo sapiens) (UniProt Q9NYA1); conditions: at 1 µM;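 also: mean SPHK1 inhibition value reported from the GSK PKIS kinase panel screen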
[2] = molecular target: T1, Sphingosine kinase 2 (Homo sapiens) (UniProt Q9NRA0); conditions: at 0.1 µM
T1 sequence (whole entry): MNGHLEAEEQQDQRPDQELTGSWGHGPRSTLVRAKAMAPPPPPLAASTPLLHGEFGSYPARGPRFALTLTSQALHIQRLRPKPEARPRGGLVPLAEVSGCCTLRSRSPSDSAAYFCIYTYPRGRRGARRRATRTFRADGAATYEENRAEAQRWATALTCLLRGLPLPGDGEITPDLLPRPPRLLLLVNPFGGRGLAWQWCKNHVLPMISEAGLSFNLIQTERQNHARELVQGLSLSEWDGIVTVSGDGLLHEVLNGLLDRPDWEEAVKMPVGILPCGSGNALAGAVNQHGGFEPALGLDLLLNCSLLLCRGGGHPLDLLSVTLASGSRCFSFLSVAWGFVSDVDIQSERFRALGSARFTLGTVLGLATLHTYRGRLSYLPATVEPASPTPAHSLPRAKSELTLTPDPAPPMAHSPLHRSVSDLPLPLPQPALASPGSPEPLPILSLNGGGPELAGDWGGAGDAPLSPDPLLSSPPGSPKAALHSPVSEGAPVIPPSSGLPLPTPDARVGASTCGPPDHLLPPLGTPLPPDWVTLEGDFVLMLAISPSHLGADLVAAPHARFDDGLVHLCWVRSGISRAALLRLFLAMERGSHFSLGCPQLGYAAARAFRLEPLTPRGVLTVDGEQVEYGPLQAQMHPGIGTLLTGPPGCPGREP

[3] = molecular target: T1, Sphingosine kinase 2 (Homo sapiens); conditions: at 1 µM
[4] = molecular target: Casein kinase II subunit alpha (Homo sapiens) (UniProt P68400); conditions: at 0.1 µM
Chain of Casein kinase II subunit alpha (Homo sapiens) (P68400 whole entry, looked up): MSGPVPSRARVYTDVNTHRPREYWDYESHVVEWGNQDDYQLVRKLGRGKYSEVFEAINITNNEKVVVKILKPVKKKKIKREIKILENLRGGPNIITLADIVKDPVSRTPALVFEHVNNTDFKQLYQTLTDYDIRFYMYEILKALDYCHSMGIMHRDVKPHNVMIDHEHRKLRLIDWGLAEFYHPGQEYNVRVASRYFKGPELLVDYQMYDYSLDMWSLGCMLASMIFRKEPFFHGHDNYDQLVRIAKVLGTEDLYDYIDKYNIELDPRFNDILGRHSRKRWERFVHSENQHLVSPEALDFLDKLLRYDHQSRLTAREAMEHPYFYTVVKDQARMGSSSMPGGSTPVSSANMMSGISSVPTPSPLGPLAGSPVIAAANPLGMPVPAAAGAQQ

[5] = molecular target: Casein kinase II subunit alpha (Homo sapiens) (UniProt P68400); conditions: at 1 µM
[6] = molecular target: T2, Inhibitor of nuclear factor kappa-B kinase subunit alpha (Homo sapiens) (UniProt O15111); conditions: at 0.1 µM
T2 sequence (whole entry): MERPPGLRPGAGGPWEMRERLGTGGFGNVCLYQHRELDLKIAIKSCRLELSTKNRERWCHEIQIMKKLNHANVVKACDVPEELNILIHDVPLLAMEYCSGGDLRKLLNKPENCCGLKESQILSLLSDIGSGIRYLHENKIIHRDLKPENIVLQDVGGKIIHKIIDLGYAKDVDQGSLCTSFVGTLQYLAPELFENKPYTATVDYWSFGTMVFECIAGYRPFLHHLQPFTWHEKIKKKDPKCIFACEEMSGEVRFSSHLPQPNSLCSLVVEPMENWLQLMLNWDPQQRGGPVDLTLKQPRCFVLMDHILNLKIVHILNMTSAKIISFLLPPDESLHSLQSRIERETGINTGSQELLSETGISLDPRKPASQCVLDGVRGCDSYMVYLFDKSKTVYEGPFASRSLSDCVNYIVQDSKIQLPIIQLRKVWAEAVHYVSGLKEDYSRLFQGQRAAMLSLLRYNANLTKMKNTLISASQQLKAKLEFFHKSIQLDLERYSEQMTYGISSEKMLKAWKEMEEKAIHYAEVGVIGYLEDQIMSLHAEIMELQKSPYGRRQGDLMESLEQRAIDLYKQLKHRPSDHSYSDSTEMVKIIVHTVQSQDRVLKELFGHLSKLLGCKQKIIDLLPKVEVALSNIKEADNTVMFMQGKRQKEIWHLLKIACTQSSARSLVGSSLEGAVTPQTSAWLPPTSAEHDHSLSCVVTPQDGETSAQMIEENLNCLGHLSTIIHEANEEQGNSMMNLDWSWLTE

[7] = molecular target: T2, Inhibitor of nuclear factor kappa-B kinase subunit alpha (Homo sapiens); conditions: at 1 µM
[8] = molecular target: T3, Inhibitor of nuclear factor kappa-B kinase subunit beta (Homo sapiens) (UniProt O14920); conditions: at 0.1 µM
T3 sequence (whole entry): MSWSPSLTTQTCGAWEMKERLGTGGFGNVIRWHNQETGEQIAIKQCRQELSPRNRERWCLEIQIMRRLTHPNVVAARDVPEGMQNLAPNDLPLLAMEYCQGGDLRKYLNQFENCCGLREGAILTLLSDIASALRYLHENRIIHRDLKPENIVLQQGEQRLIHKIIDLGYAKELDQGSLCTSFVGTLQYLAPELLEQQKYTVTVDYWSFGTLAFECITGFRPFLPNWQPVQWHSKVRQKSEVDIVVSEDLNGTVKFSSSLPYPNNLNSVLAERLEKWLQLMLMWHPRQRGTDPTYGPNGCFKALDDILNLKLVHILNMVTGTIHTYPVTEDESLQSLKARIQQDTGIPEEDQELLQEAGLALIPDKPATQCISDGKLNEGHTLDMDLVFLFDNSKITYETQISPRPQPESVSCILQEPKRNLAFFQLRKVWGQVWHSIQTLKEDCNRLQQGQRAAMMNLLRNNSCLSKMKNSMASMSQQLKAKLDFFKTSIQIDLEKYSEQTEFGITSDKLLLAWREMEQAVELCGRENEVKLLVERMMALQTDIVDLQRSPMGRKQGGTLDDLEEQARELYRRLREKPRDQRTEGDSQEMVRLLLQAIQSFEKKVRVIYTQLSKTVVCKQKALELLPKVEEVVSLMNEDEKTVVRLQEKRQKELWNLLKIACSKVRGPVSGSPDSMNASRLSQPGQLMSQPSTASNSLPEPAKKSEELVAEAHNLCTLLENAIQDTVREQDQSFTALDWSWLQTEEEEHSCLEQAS

[9] = molecular target: T3, Inhibitor of nuclear factor kappa-B kinase subunit beta (Homo sapiens); conditions: at 1 µM
[10] = molecular target: T4, Inhibitor of nuclear factor kappa-B kinase subunit epsilon (Homo sapiens) (UniProt Q14164); conditions: at 0.1 µM
T4 sequence (whole entry): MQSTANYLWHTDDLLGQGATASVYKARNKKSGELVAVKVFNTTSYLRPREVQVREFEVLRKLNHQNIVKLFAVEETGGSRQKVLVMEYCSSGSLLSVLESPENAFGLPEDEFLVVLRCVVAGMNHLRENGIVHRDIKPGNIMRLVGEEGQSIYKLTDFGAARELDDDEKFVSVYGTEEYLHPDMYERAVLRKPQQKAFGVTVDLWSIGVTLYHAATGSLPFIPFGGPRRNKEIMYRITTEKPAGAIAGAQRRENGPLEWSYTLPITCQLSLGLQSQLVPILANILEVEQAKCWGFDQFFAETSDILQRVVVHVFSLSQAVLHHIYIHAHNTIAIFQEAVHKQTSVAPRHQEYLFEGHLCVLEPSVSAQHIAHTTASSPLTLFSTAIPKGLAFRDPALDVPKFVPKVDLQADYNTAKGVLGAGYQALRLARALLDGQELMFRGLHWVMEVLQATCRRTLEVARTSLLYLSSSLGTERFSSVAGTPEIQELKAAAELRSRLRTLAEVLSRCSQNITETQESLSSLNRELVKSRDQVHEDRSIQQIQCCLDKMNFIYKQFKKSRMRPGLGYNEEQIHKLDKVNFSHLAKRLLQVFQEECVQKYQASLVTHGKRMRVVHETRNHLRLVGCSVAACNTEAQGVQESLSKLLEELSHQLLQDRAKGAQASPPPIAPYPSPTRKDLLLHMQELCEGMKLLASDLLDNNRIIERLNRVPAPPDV

[11] = molecular target: T4, Inhibitor of nuclear factor kappa-B kinase subunit epsilon (Homo sapiens); conditions: at 1 µM
[12] = molecular target: T5, Serine/threonine-protein kinase Nek1 (Homo sapiens) (UniProt Q96PY6); conditions: at 0.1 µM
T5 sequence (whole entry): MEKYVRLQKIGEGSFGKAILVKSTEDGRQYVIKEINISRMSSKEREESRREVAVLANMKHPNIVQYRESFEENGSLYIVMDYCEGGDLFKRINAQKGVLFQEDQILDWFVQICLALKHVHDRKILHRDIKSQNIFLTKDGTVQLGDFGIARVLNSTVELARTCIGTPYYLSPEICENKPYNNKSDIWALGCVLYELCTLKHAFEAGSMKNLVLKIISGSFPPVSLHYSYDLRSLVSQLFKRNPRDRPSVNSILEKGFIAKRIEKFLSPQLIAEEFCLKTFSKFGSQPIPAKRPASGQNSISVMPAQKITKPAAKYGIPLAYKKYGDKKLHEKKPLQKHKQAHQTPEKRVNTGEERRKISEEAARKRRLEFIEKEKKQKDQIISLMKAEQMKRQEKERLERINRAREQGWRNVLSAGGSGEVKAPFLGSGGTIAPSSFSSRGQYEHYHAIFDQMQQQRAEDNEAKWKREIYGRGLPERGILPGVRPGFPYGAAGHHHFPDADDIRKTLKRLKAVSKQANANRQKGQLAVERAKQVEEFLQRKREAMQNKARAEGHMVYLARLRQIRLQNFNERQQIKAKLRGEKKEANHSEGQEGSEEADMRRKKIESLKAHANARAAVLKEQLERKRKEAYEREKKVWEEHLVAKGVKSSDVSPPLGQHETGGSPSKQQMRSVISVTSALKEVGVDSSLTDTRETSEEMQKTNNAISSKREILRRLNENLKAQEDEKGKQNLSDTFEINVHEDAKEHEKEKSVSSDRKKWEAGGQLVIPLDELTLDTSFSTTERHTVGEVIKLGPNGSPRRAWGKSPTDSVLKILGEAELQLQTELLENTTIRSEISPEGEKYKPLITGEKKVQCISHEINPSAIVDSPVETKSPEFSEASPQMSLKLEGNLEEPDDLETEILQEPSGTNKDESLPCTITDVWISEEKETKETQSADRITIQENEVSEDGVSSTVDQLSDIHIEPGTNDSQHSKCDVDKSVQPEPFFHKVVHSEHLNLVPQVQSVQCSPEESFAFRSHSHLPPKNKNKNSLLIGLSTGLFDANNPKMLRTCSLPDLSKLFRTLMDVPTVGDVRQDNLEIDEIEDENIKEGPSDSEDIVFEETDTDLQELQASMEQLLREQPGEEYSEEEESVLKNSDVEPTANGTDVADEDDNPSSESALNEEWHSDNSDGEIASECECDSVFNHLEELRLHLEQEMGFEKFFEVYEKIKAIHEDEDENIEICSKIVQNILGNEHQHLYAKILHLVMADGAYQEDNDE

[13] = molecular target: T5, Serine/threonine-protein kinase Nek1 (Homo sapiens); conditions: at 1 µM
[14] = molecular target: T6, Serine/threonine-protein kinase Nek2 (Homo sapiens) (UniProt P51955); conditions: at 0.1 µM
T6 sequence (whole entry): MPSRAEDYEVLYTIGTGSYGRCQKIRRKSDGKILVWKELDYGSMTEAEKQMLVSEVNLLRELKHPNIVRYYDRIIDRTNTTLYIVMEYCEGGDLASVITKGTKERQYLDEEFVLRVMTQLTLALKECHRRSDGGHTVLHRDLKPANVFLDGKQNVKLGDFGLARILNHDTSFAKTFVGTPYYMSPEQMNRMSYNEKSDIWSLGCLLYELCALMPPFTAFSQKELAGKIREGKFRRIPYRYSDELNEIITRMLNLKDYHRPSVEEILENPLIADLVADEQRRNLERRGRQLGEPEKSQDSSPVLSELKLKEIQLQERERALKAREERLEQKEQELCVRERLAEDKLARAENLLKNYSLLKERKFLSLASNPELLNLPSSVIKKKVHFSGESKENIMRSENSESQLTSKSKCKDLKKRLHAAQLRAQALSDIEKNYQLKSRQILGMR

[15] = molecular target: T6, Serine/threonine-protein kinase Nek2 (Homo sapiens); conditions: at 1 µM
[16] = molecular target: Serine/threonine-protein kinase Nek6 (Homo sapiens) (UniProt Q9HC98); conditions: at 0.1 µM
Chain of Serine/threonine-protein kinase Nek6 (Homo sapiens) (Q9HC98 whole entry): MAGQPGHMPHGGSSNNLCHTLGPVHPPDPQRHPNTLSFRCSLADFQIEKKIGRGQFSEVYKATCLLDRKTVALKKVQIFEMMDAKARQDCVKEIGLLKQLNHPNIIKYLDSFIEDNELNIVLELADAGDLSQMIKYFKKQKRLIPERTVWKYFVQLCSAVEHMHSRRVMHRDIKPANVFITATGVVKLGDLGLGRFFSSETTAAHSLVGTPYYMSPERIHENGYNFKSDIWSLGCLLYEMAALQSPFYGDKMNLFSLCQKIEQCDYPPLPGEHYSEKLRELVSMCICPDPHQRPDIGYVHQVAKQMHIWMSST

[17] = molecular target: Serine/threonine-protein kinase Nek6 (Homo sapiens) (UniProt Q9HC98); conditions: at 1 µM
[18] = molecular target: Serine/threonine-protein kinase Nek7 (Homo sapiens) (UniProt Q8TDX7); conditions: at 0.1 µM
Chain of Serine/threonine-protein kinase Nek7 (Homo sapiens) (Q8TDX7 whole entry, looked up): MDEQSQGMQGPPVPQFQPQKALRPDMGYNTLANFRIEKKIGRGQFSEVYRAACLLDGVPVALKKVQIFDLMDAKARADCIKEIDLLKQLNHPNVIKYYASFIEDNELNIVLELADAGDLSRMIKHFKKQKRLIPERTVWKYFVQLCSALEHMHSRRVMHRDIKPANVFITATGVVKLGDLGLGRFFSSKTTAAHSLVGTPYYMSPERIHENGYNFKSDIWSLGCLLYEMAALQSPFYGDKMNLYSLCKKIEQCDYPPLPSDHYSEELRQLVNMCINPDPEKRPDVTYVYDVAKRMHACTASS

[19] = molecular target: Serine/threonine-protein kinase Nek7 (Homo sapiens) (UniProt Q8TDX7); conditions: at 1 µM
[20] = molecular target: T7, Serine/threonine-protein kinase Nek9 (Homo sapiens) (UniProt Q8TD19); conditions: at 0.1 µM;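 also: reported value is the mean percent inhibition of NEK9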
T7 sequence (whole entry): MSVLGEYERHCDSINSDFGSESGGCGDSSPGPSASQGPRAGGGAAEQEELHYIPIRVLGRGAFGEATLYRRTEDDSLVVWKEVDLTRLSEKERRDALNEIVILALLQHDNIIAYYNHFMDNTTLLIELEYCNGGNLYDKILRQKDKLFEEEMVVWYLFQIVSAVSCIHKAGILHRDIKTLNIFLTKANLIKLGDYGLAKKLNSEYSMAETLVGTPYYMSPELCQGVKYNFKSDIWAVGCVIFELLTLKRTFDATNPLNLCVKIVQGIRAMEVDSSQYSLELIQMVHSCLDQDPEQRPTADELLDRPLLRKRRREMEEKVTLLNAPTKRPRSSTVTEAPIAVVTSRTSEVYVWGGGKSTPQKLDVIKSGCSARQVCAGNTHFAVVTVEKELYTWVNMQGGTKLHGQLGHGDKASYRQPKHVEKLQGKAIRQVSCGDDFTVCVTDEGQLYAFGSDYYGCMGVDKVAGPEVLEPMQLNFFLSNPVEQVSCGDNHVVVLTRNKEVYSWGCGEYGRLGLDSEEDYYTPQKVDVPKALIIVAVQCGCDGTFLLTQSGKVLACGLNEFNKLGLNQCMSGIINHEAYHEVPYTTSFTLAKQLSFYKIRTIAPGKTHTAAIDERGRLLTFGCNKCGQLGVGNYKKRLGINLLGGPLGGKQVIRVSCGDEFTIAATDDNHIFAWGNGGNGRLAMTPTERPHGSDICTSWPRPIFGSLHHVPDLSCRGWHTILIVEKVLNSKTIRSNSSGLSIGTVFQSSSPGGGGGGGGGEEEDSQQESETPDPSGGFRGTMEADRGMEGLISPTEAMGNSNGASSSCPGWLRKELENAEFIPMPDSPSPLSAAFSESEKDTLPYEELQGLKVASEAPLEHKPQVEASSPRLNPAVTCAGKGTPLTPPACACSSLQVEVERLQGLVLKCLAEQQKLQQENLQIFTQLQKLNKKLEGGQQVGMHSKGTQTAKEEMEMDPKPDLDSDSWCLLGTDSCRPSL

Chain of Sphingosine kinase 1 (Homo sapiens) (Q9NYA1 whole entry): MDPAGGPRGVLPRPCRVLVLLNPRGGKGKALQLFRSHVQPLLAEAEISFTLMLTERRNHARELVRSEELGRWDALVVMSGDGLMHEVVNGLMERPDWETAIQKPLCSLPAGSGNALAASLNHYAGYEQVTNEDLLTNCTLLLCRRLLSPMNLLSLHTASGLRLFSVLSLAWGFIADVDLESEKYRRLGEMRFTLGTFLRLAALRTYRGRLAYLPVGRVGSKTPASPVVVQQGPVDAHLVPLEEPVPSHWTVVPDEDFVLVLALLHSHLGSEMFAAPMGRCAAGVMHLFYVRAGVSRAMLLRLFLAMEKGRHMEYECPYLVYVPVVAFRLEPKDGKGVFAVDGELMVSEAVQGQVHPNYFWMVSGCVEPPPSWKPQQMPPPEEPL

Row | SMILES | inhibition [1] [%] | inhibition [2] [%] | inhibition [3] [%] | inhibition [4] [%] | inhibition [5] [%] | inhibition [6] [%] | inhibition [7] [%] | inhibition [8] [%] | inhibition [9] [%] | inhibition [10] [%] | inhibition [11] [%] | inhibition [12] [%] | inhibition [13] [%] | inhibition [14] [%] | inhibition [15] [%] | inhibition [16] [%] | inhibition [17] [%] | inhibition [18] [%] | inhibition [19] [%] | inhibition [20] [%]
1 | Fc1ccc(-c2ncn(C3CCNCC3)c2-c2ccnc(Oc3ccc(Oc4ccccc4)cc3)n2)cc1 | -0.85 | -0.41 | -0.56 | 4.31 | 4.14 | 4.44 | 5.03 | 5.84 | 6.14 | 7.47 | 6.34 | 1.09 | 1.58 | 5.87 | 3.38 | -2.46 | 2.86 | 3.94 | 9.34 | 4.61
2 | COc1cc(Nc2ncc3c(C)nc(-c4cccc(C(F)(F)F)c4)n3n2)cc(OC)c1OC | -1.99 | 0.44 | -3.1 | 9.99 | 43.1 | -0.47 | 4.04 | 3.58 | 3.21 | 10.6 | 18.9 | 4.76 | 21.8 | 7.77 | 37.5 | 4.4 | 9.1 | 5.91 | 10.5 | 54.9
